NOMO-1 viab: STK33 inhibitor candidate reducing NOMO-1 cell viability | NOMO-1 AML viability, CellTiter-Glo luminescence, 72 h | inhibition, % (concentration not given with the values) | 37,000 compounds, 7.5% hits | AID 2330; in the data active = inhibition above about 80%; inconclusive = no clear call, values can overlap the other calls
PD-1 reverse act: reversal of PD-1 mediated T-cell inhibition | primary human CD4 T cells, PD-L1 beads, CellTiter-Glo 96 h | activation, % (test concentration not listed) | 29,000 tested, under 10 active; call rule not given here;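 also: 0% = median vehicle wells and 100% = positive control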
MITF inhib: blocks MITF activity. 37,000 compounds, 0.28% hits. inhibition, % (concentration not given with the values). TRPM1 promoter luciferase, luminescence, 24 h. AID 2240; in the data active = inhibition above about 85%; inconclusive = no clear call, values can overlap the other calls; inactive = below about 68%;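 also: human melanocyte line stably carrying TRPM1 promoter luciferase reporter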
Shh pathway inh: Sonic Hedgehog pathway inhibition. Shh-LIGHT2 Gli-luciferase reporter, 30 h. inhibition, % (no concentration beside the values). 22,000 compounds, 2.1% hits;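 active = mean inhibition across valid replicates above about 65%, limit read from the data; inconclusive = mean under the limit, yet half or more replicates past it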;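 also: pathway switched on by Shh-conditioned medium diluted 1 in 25 in low serum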
Active calls of the source: *; ? = inconclusive; / = no result shown. In the library only some 8.1% were active in any assay of this set; here they are far more common.

SMILES	NOMO-1 viab	PD-1 reverse act	MITF inhib	Shh pathway inh
C[C@@H]1CCCCO[C@@H](CN(C)Cc2ccc(C(=O)Nc3ccccc3N)cc2)[C@@H](C)CN([C@H](C)CO)C(=O)c2cc(NC(=O)c3ccccc3)ccc2O1	141*	-2	24	/
Cc1cc(Cl)c(S(=O)(=O)Nc2cc(Cl)ccc2Cl)cc1OCC(N)=O	2	1	4	/
C[C@H](CO)N1C[C@H](C)[C@H](CN(C)S(=O)(=O)c2ccccc2)Oc2ccc(NC(=O)Nc3ccc(C(F)(F)F)cc3)cc2CC1=O	128*	-6	30	-12
Cc1nc(SC(C(=O)O)c2ccccc2)cc(-c2ccccc2)n1 (stereo not given)	27	0	-20	/
C[C@@H]1CCCCO[C@@H](CN(C)Cc2ccncc2)[C@@H](C)CN([C@H](C)CO)C(=O)c2cc(NC(=O)C3CCCCC3)ccc2O1	8	0	-3	-18
C[C@H]1CN([C@@H](C)CO)C(=O)Cc2cc(N(C)C)ccc2O[C@H]1CN(C)Cc1ccccc1	5	0	-5	59
C[C@H](CO)N1C[C@H](C)[C@H](CN(C)Cc2ccncc2)Oc2ccc(NC(=O)Nc3cccc4ccccc34)cc2CC1=O	125*	/	10	44
CCCc1cc(=O)n2[nH]c(NCc3cccc([N+](=O)[O-])c3)nc2n1	-7	/	-13	/
COc1ccc(NC(=O)Nc2ccc3c(c2)CC(=O)N([C@H](C)CO)C[C@H](C)[C@H](CN(C)Cc2ccc(Oc4ccccc4)cc2)O3)cc1	?	-1	11	-6
C[C@H]1CN([C@@H](C)CO)C(=O)c2cc(NC(=O)Nc3cccc4ccccc34)ccc2O[C@H]1CN(C)Cc1ccc(C(F)(F)F)cc1	1	2	29	/
C[C@H]1CN([C@@H](C)CO)C(=O)c2cccc(NC(=O)Nc3ccc(F)cc3)c2O[C@@H]1CN(C)Cc1ccc(C(=O)Nc2ccccc2N)cc1	140*	-1	-6	/
C[C@@H]1CN([C@H](C)CO)C(=O)Cc2cc(NC(=O)Nc3ccc(F)cc3)ccc2O[C@@H]1CN(C)Cc1ccc(C(F)(F)F)cc1	?	-4	8	28
C[C@@H]1CN([C@@H](C)CO)C(=O)c2cc(NS(=O)(=O)c3ccc(F)cc3)ccc2O[C@H]1CN(C)Cc1ccc(Oc2ccccc2)cc1	98*	-2	27	/
C[C@H](CO)N1C[C@H](C)[C@H](CN(C)S(=O)(=O)c2ccc(Cl)cc2)Oc2c(NS(=O)(=O)c3cccs3)cccc2C1=O	7	-1	12	77*
C[C@@H]1CN([C@H](C)CO)C(=O)Cc2cc(NC(=O)Nc3ccccc3)ccc2O[C@@H]1CN(C)CC1CCCCC1	104*	1	7	/
C[C@@H]1CN([C@@H](C)CO)C(=O)Cc2cc(NC(=O)Nc3ccccc3)ccc2O[C@@H]1CN(C)CC1CCCCC1	?	/	-3	-9
C[C@H](CO)N1C[C@H](C)[C@@H](CN(C)C(=O)Nc2ccc(C(F)(F)F)cc2)Oc2ccc(NC(=O)Nc3ccc(C(F)(F)F)cc3)cc2C1=O	104*	-6	40	19
CCc1ccc(/C(C#N)=C/C=C/c2ccccc2)cc1	115*	-1	-7	-148
COc1ccc(NC(=O)Nc2cccc3c2O[C@@H](CN(C)Cc2ccc(Cl)c(Cl)c2)[C@H](C)CN([C@H](C)CO)C3=O)cc1	102*	/	41	-5
C[C@H](CO)N1C[C@H](C)[C@H](CN(C)Cc2ccc3c(c2)OCO3)Oc2ccc(NS(=O)(=O)c3ccc(F)cc3)cc2C1=O	112*	-1	-1	22
O=C(c1ccccc1)c1ccc2nc(-c3cccc(NC(=O)C4CCCO4)c3)[nH]c2c1 (stereo not given)	100*	0	-45	/
COC(=O)CCc1[nH]c2ccccc2c1Sc1ccccc1	140*	-3	14	-11
COc1cc(/C=C\C(=O)O)cc(OC)c1OC	/	/	/	21
CC(C)N1CCN(c2ccc(OC[C@H]3CO[C@](Cn4cncn4)(c4ccc(Cl)cc4Cl)O3)cc2)CC1	31	/	-6	45
CS(=O)(=O)N(CC(=O)Nc1ccc(Cl)c(Cl)c1)c1ccc(Br)cc1	115*	-14	116*	/
SMILES	NOMO-1 viab	PD-1 reverse act	MITF inhib	Shh pathway inh
Cc1nc2c([nH]1)C1(CCC(c3ccccc3)CC1)C(C#N)=C(N)O2 (stereo not given)	27	-1	3	-18
C[C@H](CO)N1C[C@H](C)[C@H](CN(C)Cc2ccc(-c3ccccc3)cc2)Oc2c(NC(=O)Nc3ccc4c(c3)OCO4)cccc2C1=O	120*	-4	-17	-28
CCOC(=O)c1c(-c2ccccc2)csc1NC(=O)Cn1c(=O)oc2ccccc21	6	0	1	/
C[C@@H]1CCCCO[C@H](CN(C)S(=O)(=O)c2ccc(Cl)cc2)[C@@H](C)CN([C@H](C)CO)C(=O)c2cc(NS(=O)(=O)c3ccc(Cl)cc3)ccc2O1	20	/	36	14
COc1ccc(S(=O)(=O)N(C)C[C@@H]2Oc3c(NC(=O)c4nc5ccccc5s4)cccc3C(=O)N([C@H](C)CO)C[C@@H]2C)cc1	117*	-5	54	19
C[C@H]1CN([C@@H](C)CO)C(=O)c2cc(NC(=O)Nc3ccccc3)ccc2O[C@H]1CN(C)Cc1ccc(Cl)c(Cl)c1	100*	-2	28	21
Cc1ccc(S(=O)(=O)N(C)CCCc2nc3ccccc3[nH]2)cc1	27	/	4	/
